A selection: hits, their analogues and other compounds. The true share with any hit is near 0.44%.
EPAC2 antag: EPAC2 (human) antagonism. Q8WZA2. EPAC2 GEF exchange of Rap1B-BODIPY-GDP, fluorescence. Potency, µM (series often up to 114 µM), for the others: at the highest dose activity, negative = inhibition, usual class: inhibitors. 360,000 tested, 0.18% active; also: % is scaled to controls: 0 for no effect and ±100 for the full control effect; nearly all actives have a fitted effect of over 45% in size
EPAC1 antagonist: antagonists of human EPAC1. O95398. EPAC1 GEF assay, Rap1b-BODIPY-GDP exchange fluorescence. Potency, µM (top dose mostly 115 µM), for inactives: at the top dose activity change, negative = inhibition, usual class: inhibitors. 360,000 tested, 0.14% active. AID 720709;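 also: plate controls were vehicle for no effect and positive control for full effect; nearly all actives have a fitted effect of over 50% in size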
USP1-UAF1 inh: inhibitors of human USP1/UAF1 deubiquitinase; O94782; recombinant USP1/UAF1, Ub-Rhodamine cleavage fluorescence; Potency, µM (series often up to 57.1 µM), for the others: at the top dose activity change, negative = inhibition, most hits filed as inhibitors; 390,000 tested, 0.23% active; AID 743255; also: % is scaled to controls: 0 for no effect and ±100 for the full control effect; nearly all actives have a fitted effect of over 60% in size
Target sequence (O94782 whole entry, looked up): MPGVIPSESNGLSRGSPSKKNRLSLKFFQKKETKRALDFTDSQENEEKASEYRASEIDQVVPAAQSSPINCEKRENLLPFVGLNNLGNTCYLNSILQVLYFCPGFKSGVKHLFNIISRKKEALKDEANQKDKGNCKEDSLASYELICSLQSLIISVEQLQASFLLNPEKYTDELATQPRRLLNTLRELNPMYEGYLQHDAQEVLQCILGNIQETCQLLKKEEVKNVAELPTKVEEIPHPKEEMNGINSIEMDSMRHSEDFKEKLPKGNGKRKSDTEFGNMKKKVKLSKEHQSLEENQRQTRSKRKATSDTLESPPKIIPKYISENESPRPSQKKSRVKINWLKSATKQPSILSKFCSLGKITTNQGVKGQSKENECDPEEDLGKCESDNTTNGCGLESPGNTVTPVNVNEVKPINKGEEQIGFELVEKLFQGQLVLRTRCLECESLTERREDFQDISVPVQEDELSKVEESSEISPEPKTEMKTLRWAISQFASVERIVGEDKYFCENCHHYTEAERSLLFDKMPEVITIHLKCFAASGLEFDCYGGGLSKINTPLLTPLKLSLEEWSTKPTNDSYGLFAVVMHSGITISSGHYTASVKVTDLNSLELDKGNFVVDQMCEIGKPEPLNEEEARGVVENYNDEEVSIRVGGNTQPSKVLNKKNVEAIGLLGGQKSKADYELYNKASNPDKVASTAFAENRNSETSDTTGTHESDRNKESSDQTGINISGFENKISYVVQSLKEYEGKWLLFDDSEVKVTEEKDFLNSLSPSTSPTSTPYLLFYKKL
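1 nM enzyme complex + cpd, 15 min RT; start with Ub-Rho 150nM final; kinetic fluorescence ex 480/em 540, 6 reads q60 s. Buffer 50mM HEPES pH 7.8, 0.5mM EDTA, 0.1 mg/ml BSA, 1mM TCEP, 0.01% Tween-20.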
EPAC2 agonist: agonists of human EPAC2 (RAPGEF4); AID 720711; EPAC2 activation, biochemical qHTS; response scale: 100% = 6.5 mM cAMP response; Potency, µM (series often up to 154 µM), without a hit: top-dose activation, usual class: activators; Q8WZA2; 360,000 tested, 0.079% active; also: nearly all actives have a fitted effect of over 50% in size
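In this primary screen, activation is scored as increased exchange of BODIPY-GDP from Rap1B by 100 nM EPAC2, with 50 uM GDP as competitor. Signal is normalized to the 6.5 mM cAMP agonist control.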
EPAC1 ag: EPAC1 (human) agonism; Potency, µM (top dose mostly 154 µM), without a hit: at the highest dose activation, most hits filed as activators; O95398; 360,000 tested, 0.073% active; EPAC1 agonist qHTS, biochemical assay; response scale: 100% = response to 6.5 mM cAMP; AID 720707; also: nearly all actives have a fitted effect of over 60% in size
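Read-out is the fluorescence drop as BODIPY-GDP leaves Rap1B (480 nm excitation, 540 nm emission), recorded every 5 minutes over 30 minutes. Reactions held 100 nM EPAC1, 250 nM Rap1B–BODIPY-GDP and 50 uM GDP, with 6.5 mM cAMP setting full activation.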
* marks the source's active call; other numbers are inactive results; i = inactive; ? = inconclusive; / = no result given; ! = repeats disagree; [ ] = remark or other dose. Calls follow the shape of the dose curve; as a rule, active = well fitted curve in the direction sought with a large enough effect; inconclusive = small, poorly fitted or top-dose-only effect, or another doubt; inactive = no such curve, though single readings can be large; an effect the other way counts as inactive or inconclusive. Potency is read from the fitted curve at half-maximal effect.

SMILES	EPAC2 antag	EPAC1 antagonist	USP1-UAF1 inh	EPAC2 agonist	EPAC1 ag
CC(C)CC(=NNC(=O)c1ccncc1)c1cc(Cl)ccc1O	2%	-1%	28µM*	?	100µM*
COc1ccc(NC(=O)c2cccn2-c2nnc(N3CCCCC3)s2)cc1	/	/	3%	/	/
O=C(Nc1cc(Cl)cc(Cl)c1)c1ccc(F)c(S(=O)(=O)N2CCc3ccccc32)c1	/	/	-21%	/	/
O=C1c2cccc3c(N4CCCCC4)ccc(c23)C(=O)N1c1ccccn1	-18%[57.1 µM]	2%	-22%	-10%	0%
COc1cccc2c1C(=O)c1c(O)c3c(c(O)c1C2=O)CC(O)(C(C)=O)CC3OC1CC(O)C(O)C(C)O1 (configuration not stated)	-1%	31%	25µM*	-5%	35%
COc1cc(/C=C2/C(=N)N3C(SC)=NSC3=NC2=O)ccc1OC(=O)c1ccco1	-7%	-28%	-4%	4%	5%
CCCCCCCCN1C(=O)[C@H](CC(=O)NCc2cccc(C(F)(F)F)c2)C[C@@]2(C(=O)OCC)CCC=C12	-13%	-21%	/	-14%	-21%
CC(C)C(C(=O)O)N1C(=O)/C(=C/C=C/c2ccco2)SC1=S (configuration not stated)	-18%	56µM*	?	1%	9%
CCCn1c(O)c(N=Nc2ccc3ccccc3n2)c2ccccc21	68%	1%	-17%	89µM*	-5%
Cc1cc(OC(=O)c2c(C)cc(OC(=O)c3c(C)cc(O)cc3O)cc2O)cc(O)c1C(=O)O	-3%	56µM*	-11%	2%	-6%
CCCCCc1c2c(cc(O)c1C(=O)O)OC(=O)c1cc(C(=O)CCCC)c(OC)cc1O2	?	50µM*	-24%	4%	-32%
Cc1cccc(NC(=O)Cn2c(=O)c3cccn3c3ccccc32)c1C	/	/	3%	/	/
CC1(C)N([O-])c2cc([N+](=O)[O-])ccc2[N+]1=O	?	71µM*	25µM*	8%	1%
CCN(CC1COc2ccccc2O1)C(=O)CN1C(=O)NC(C)(c2ccccc2)C1=O (configuration not stated)	-5%	14%	-12%	16%	-2%
CCc1cccc(NC(=O)CSc2nc3ccccc3nc2N2CCCCC2)c1	/	/	-33%	/	/
NC(=O)c1cc2ccccc2oc1=NCc1ccccc1	2%	-11%	-7%	9%	-2%
Cc1cccc(N=C2C(=O)Nc3c(Cl)cccc32)c1	-5%	-6%	-20%	7%	9%
CCCCc1c(C(=O)O)cc(OC)cc1C(=O)O	8%	10%	-2%	-1%	6%
CCc1ccc2ncc(S(=O)(=O)c3ccc(Cl)cc3)c(N3CCN(CC)CC3)c2c1	/	/	-10%	/	/
COC(=O)c1cc2c(C)c(C)c3ccccn3c-2c1C(=O)OC	118%	7%	?	28%	7%
COc1cc(/C=C2/NC(=O)NC2=O)cc(Br)c1OCc1ccc(C(=O)O)cc1	11%	79µM*	6%	-1%	18%
O=C1c2cccc3c(N4CCCCC4)ccc(c23)C(=O)N1c1ccccc1O	1%	4%	28µM*	100µM*	?
CN(C)c1ccc(C=c2c3ccccc3n3c2cc(-c2ccc(Cl)cc2)[n+]3C)cc1	-7%	0%	-20%	7%	-30%
CN(C)c1ccccc1-c1cc(NC=O)c2ncc(-c3cccc(C(F)(F)F)c3)n2c1	?	32µM*	/	-18%	-121%
N=c1oc2c3c4c(cc2cc1C(=O)Nc1ccccc1)CCCN4CCC3	i	i	10µM*	112µM*	?
CSC1=NSC2=NC(=O)/C(=C\c3ccc(OC(=O)c4ccco4)cc3)C(=N)N12	5%	?	-17%	-5%	-8%
CC(=O)N1N=C(c2ccccc2)OC1c1ccc([N+](=O)[O-])s1 (configuration not stated)	-2%	-3%	25µM*	6%	19%

Screening data deposited in PubChem BioAssay by National Center for Advancing Translational Sciences (NCATS).
